Assay outcomes as filed in PubChem.
HCMV antiviral = blocks human cytomegalovirus replication; AID 1259415; activity change, negative = inhibition, % at 57.5 µM; HFF cells, HCMV-luciferase reporter, 72 h; active compounds read low; 4.5% of 410,000 active; in the data active = activity change below about -60%; inconclusive = no clear call, values can overlap the other calls; inactive = above about -39%
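Inhibition of viral replication was scored as loss of reporter luminescence in HFFs infected with HCMV-luciferase (MOI 1 PFU/cell) for 72 h; compounds tested at 2 doses, normalized to buffer and Salinomycin controls.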
Pf growth 96h = P. falciparum growth inhibition at 96 hour, primary screen for plastid delayed-death inhibitors. AID 504834. P. falciparum luciferase reporter growth, 96 h. Potency, µM (top dose mostly 28.7 µM), for the others: at the top dose activity change, negative = inhibition, usual class: inhibitors. 6.9% of 320,000 active; also: potency is read from the fitted curve at half-maximal effect
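Erythrocytes infected with luciferase-expressing P. falciparum were dispensed at 2% hematocrit and 0.05% parasitemia (final), then incubated with compounds 96 hours at 37 C in 5% CO2. Luminescence after detection reagent addition reported growth.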
Pf growth 48h = inhibits P. falciparum growth in the first generation, 48 h. 5.9% of 310,000 active. P. falciparum luciferase growth in erythrocytes, 48 h. Potency, µM (top dose mostly 28.7 µM), inactives show at the highest dose activity change, negative = inhibition, hits mostly inhibitors. AID 504832; also: potency is read from the fitted curve at half-maximal effect
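A one-generation exposure of luciferase-tagged malaria parasites in RPMI 1640/Albumax erythrocyte culture, 37 C and 5% CO2. Inhibition is inferred from decreased luminescence after adding detection reagent.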
HCV inh = blocks hepatitis C virus | Huh7.5.1 HCVcc-Cre infection, luciferase reporter, 44 h | Potency, µM (highest dose often 41.8 µM), for the others: at the highest dose activity change, negative = inhibition, hits mostly inhibitors | 3.4% of 340,000 active | AID 651820; also: potency is read from the fitted curve at half-maximal effect
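A cell-based infection assay in which seeded cells (1,000 per well) receive test compound after 4 h, are inoculated with HCVcc-Cre at approximately 0.5 moi, and are incubated 44 h before luminescence detection.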
* marks the source's active call; other numbers are inactive results; ? = inconclusive; · = not tested or not shown; ! = a repeat was not active. In the library only some 13% were active in any assay of this set; here they are far more common. Unless noted, calls follow the shape of the dose curve; as a rule, active = well fitted inhibition curve with a large enough effect; inconclusive = small, poorly fitted or top-dose-only effect, or another doubt; inactive = no such curve, though single readings can be large or run the other way. % is scaled to controls: 0 for no effect and ±100 for the full control effect.

SMILES | HCMV antiviral | Pf growth 96h | Pf growth 48h | HCV inh
CC1CN(C(=O)c2cccc(C(=O)N3CC(C)OC(C)C3)c2)CC(C)O1 (configuration not stated) | 25 | 15µM* | 13% | -23%
Cc1ccc2c(c1)CCCN2C(=O)c1cccs1 | 25 | · | ? | -27%
Cc1onc(-c2ccccc2)c1C(=O)OCC(=O)Nc1ccccc1Cl | 2 | · | · | ·
COc1cc(OC)cc(C(=O)NCC2CCCN(Cc3cccc(C(C)=O)c3)C2)c1 (configuration not stated) | -15 | 8.3µM* | ? | -14%
Fc1cccc(-c2cc3cnc(Nc4cccc(C(F)(F)F)c4)cc3[nH]2)c1 | -37 | · | · | ·
CCOc1cccc2cc(C(=O)N3CC(C)OC(C)C3)c(=O)oc12 (configuration not stated) | 21 | 6.6µM* | 5% | 14%
Cc1nc2c(-c3ccccc3)c(C)nn2c(C)c1CCC(=O)Nc1ccccc1F | 19 | · | · | ·
COc1cc(/C=C/c2nc(C#N)c(NC3CCCCC3)o2)cc(OC)c1OC | 140 | · | · | ·
Cc1nnc2nc(-c3ccccc3)nc(-c3ccccc3)n12 | -80* | -10% | 2% | ?
Cc1ccccc1-n1nc(CO)c(C(=O)NCC(c2ccccc2)c2ccccc2)n1 | -86* | · | · | ·
COc1ccc(C)cc1NCC(=O)Nc1ccc(C(C)(C)C)cc1 | -9 | 9.3µM* | ? | -23%
Cc1nc(Sc2nnnn2C)c2c3c(sc2n1)CCC3 | -103* | 66% | · | 4%
COc1cccc(CN2c3ccc(Br)cc3C(=O)CS2(=O)=O)c1 | -17 | ? | 9.3µM* | ?
COC(=O)Cc1nnn2c1[C@H](C)[C@H](c1ccccc1Br)OC[C@@H]2c1ccccc1 | -21 | · | · | ·
O=C(Cc1coc2ccc3ccccc3c12)N1CCN(c2ncccn2)CC1 | 61 | 8.3µM* | ? | -4%
COc1cccc(CNc2nc3cc(-c4cnn(Cc5ccccc5)c4)sc3c(=O)n2C)c1 | -82* | · | · | ·
COC(=O)C12OCC34C(CC5C(C)=C(O)C(=O)CC5(C)C3C(O)C1O)OC(=O)C(OC(=O)C=C(C)C)C24 (configuration not stated) | -99* | · | · | ·
Cc1ccc2[nH]cc(C(=O)NCc3cccs3)c(=O)c2c1 | -8 | -5% | ? | 10µM*
COc1ccc(C=NNC(=O)CCCC(=O)NN=Cc2ccc(OC)c(O)c2)cc1O | -69* | · | · | 1%
COC(=O)C1=C(CSc2nc3c(cc2C#N)CN(C)CC3)OC(N)=C(C#N)C1c1ccccc1F (configuration not stated) | · | 12µM* | ? | ?
CC(=O)Nc1ccc(S(=O)(=O)N2CCN(c3ccc(C)c(C)c3)CC2)cc1 | -5 | · | · | ·
O=C(Nc1ccccc1)Nc1ccccc1 | 0 | · | · | ?
O=C(Nc1ncccc1O)c1c(O)c2ccccc2[nH]c1=O | -77* | 0% | 7% | 0%
COc1cc(C(=O)N(Cc2cccnc2)c2nc3cc(C)c(C)cc3s2)cc(OC)c1OC | 83 | · | · | ·
Cc1ccc(SCC(=O)OCC(=O)N(CCC#N)c2ccccc2)cc1C | -22 | -16% | -13% | 3%
SMILES | HCMV antiviral | Pf growth 96h | Pf growth 48h | HCV inh
O=C(Nc1nc(-c2cccs2)cs1)c1ccc(S(=O)(=O)N2CCCC2)cc1 | -90* | -12% | ? | ?
CCc1ccc(-n2c(=O)c3sc4ccccc4c3n(CC(=O)N(CC)Cc3ccccc3)c2=O)cc1 | 7 | · | · | ·
COc1ccc(Br)c2c1-c1nc(NC(=O)c3cccc(C)c3)sc1C2 | 0 | · | · | ·
COc1ccc(CCNC2=C(Cl)C(=O)N(CCc3ccc(OC)c(OC)c3)C2=O)cc1OC | 44 | ? | · | 2.5µM*
Cc1cc(C)cc(-n2c(C)nc3cc(C(=O)NCc4ccc(F)cc4)ccc32)c1 | -20 | · | · | ·
CCC1(C2=NCCN2)Cc2ccccc2O1 (configuration not stated) | -9 | 7.6µM*! | 5% | 21%
C=C1C(=O)OC2C=C(CO)C3OC3C3OC3(C)CC(OC(=O)/C(=C/C)COC(C)=O)C12 (configuration not stated) | -100* | · | · | ?
CN(C)c1ccc(Cc2ccc(N(C)C)cc2)cc1 | -18 | · | · | -1%
CC1(C(=O)N2CCC(CC3CC(c4cccc(Br)c4)=NO3)(C(=O)NCC3CCCCC3)CC2)CC1 (configuration not stated) | ? | 2.9µM* | ? | -15%
CCn1c(C)nc2cc(-c3nc4n(n3)Cc3ccccc3-4)ccc21 | · | 0.21µM* | 0.19µM* | -25%
O=c1[nH]c(C2CCN(S(=O)(=O)c3ccc4c(c3)OCCO4)CC2)nc2c1nnn2Cc1ccc(F)cc1 | ? | 7% | 1.5µM* | -20%
CCCCNC(=O)CCC1N=C2c3ccccc3N=C(SCC(=O)NCCc3ccc(OC)c(OC)c3)N2C1=O (configuration not stated) | -5 | · | · | ·
CCc1cccc(OCC(=O)Nc2ccc(S(=O)(=O)N3CCCC3)cc2)c1 | -27 | ? | ? | 11µM*
C=C(C)c1cccc(C(C)(C)NC(=O)Nc2nnc(C(C)C)s2)c1 | -101* | 12µM* | 27% | ?
CC(=O)c1ccccc1NC(C(=O)NC(C)(C)CC(C)(C)C)C1CC1 (configuration not stated) | -13 | · | · | ·
Cc1csc(NC(=O)C2CCN(S(=O)(=O)c3ccccc3F)CC2)n1 | -60* | ? | 4% | ?
CC(C)c1ccc(OCC(=O)NCCS(=O)(=O)N2CCN(c3ccc(F)cc3)CC2)cc1 | 59 | · | · | ·
CCOC(=O)Cn1c(=O)oc2cc(S(=O)(=O)N3CCN(c4ccc(F)cc4)CC3)ccc21 | -14 | · | · | ·
CCN(c1ccccc1)S(=O)(=O)c1ccc(Cl)c(NC(=O)CSc2nncn2C)c1 | ? | 8.3µM* | ? | 4%
Cc1ccc2ccc(C(Nc3ccccc3)c3ccccc3)c(O)c2n1 (configuration not stated) | -22 | · | · | ·
COc1ccc(NC(=O)c2ccc3c(c2)CCN3S(=O)(=O)c2ccccc2)cc1 | -36 | 8% | ? | ?
Cc1ccc2nc(-c3ccc(C#N)cc3)c(Cc3ccccc3C(F)(F)F)n2c1 | 0 | · | · | ·
